Twelve compounds from ChEMBL document CHEMBL4513146, “CO-ADD screening of Karazin Kharkiv National University (Ukraine) compounds” can be followed below.

The test system of one assay is Klebsiella pneumoniae. The following applies: Concentration 32 ug.mL-1;; ASSAY_TEST Inhibition of Bacterial Growth; detection method Absorption (OD600); MEDIA CAMHB; plate type 384well; NBS; CORNING #3640; time 18 hr.
A further assay has as its system Candida albicans. The following applies: Concentration 32 ug.mL-1; ASSAY_TEST Inhibition of Fungal Growth; detection method Absorption (OD530).
The subject of the next assay is Cryptococcus neoformans. Particulars: Concentration 32 ug.mL-1; ASSAY_TEST Inhibition of Fungal Growth; detection method Resazurin; Absorption (OD600-OD570); plate type 384well; NBS; CORNING #3640. (In general: The colour change of resazurin is a common sign of viable cells or microbes.)

Potency and affinity values are given separately.

One may read the Inhibition as the change of the read-out against control, counted positive when it falls. `COc1ccc(NC(=O)Cn2nc3c(N4CC(C)CC(C)C4)nccn3c2=O)c(OC)c1` (stereo unspecified): the figures for the Inhibition in the assay on Klebsiella pneumoniae, in the assay on Candida albicans and in the assay on Cryptococcus neoformans were 17.76%, 1.51% and -7.52%, respectively.

Take `COC(=O)c1ccc(NC(=O)Cn2nc3c4cc(-c5ccc(F)cc5)nn4ccn3c2=O)cc1`: the Inhibition with Klebsiella pneumoniae is listed as 11.64%; with Candida albicans, 3.5%; with Cryptococcus neoformans, -12.29%.

For the compound `COC(=O)c1ccc(NC(=O)Cn2nc3c(Oc4cccc(OC)c4)nccn3c2=O)cc1`, the Inhibition was 5.51% with Klebsiella pneumoniae, 12.96% in the assay with Candida albicans and -6.09% in the assay with Cryptococcus neoformans.

Take `CC(=O)c1ccc(NC(=O)Cn2nc3c(SC4CCCCC4)nccn3c2=O)cc1`: the Inhibition is 4.71% with Klebsiella pneumoniae, 0.5% in the assay with Candida albicans and -15.4% with Cryptococcus neoformans.

Take `COc1cccc(CNC(=O)CSc2nnc3c(=O)n(-c4ccc(F)cc4)ccn23)c1OC`: the Inhibition in the assay with Klebsiella pneumoniae is given as 1.04%; in the assay with Candida albicans, 2.96%; with Cryptococcus neoformans it was -5.56%.

For `O=C(Cn1nc2ccc(-c3ccccc3)nn2c1=O)N1CCN(c2ccc(F)cc2)CC1`, the Inhibition is given as 3.94% in the assay on Klebsiella pneumoniae, -0.37% in the assay on Candida albicans and -5.73% in the assay with Cryptococcus neoformans.

For the compound `CSc1cccc(NC(=O)Cn2nc3c(Sc4cccc(F)c4)nccn3c2=O)c1`, the Inhibition with Klebsiella pneumoniae is on record as 0.95%; in the assay with Candida albicans it was 3.02%; with Cryptococcus neoformans, -2.39%.

On to `COc1ccccc1Cn1c(=O)c2sccc2n2c(=O)n(CC(=O)c3ccc(C)cc3C)nc12`, for which the Inhibition with Klebsiella pneumoniae is reported as 4.01%; with Candida albicans, 8%; in the assay with Cryptococcus neoformans it was -26.25%.

Turning to `COc1ccc(C(=O)CSc2nnc3c(=O)n(-c4cccc(OC)c4)ccn23)cc1`, the Inhibition is 12.72% in the assay on Klebsiella pneumoniae, 5.69% in the assay on Candida albicans and -12.42% in the assay on Cryptococcus neoformans.

For `CCc1ccccc1Sc1nccn2c(=O)n(CC(=O)NCc3ccc(OC)cc3)nc12`, the Inhibition is reported as 1.83% in the assay with Klebsiella pneumoniae, 2.04% in the assay with Candida albicans and -1.62% in the assay with Cryptococcus neoformans.

Turning to `Cc1cc(C)c(NC(=O)Cn2nc3ccc(Sc4cccc(F)c4)nn3c2=O)c(C)c1`, the Inhibition in the assay with Klebsiella pneumoniae is 1.06%; in the assay on Candida albicans it was 2.95%; in the assay on Cryptococcus neoformans it was -10.61%.

In the case of `Cc1cc(C)c(NC(=O)Cn2nc3c(N4CCN(c5ccccc5)CC4)nccn3c2=O)c(C)c1`, the results for the Inhibition in the assay with Klebsiella pneumoniae, in the assay on Candida albicans and with Cryptococcus neoformans were 10.19%, 11.4% and -7.74%, respectively.
